KDM5B inhibitor = blocks human KDM5B histone demethylase activity; 220,000 compounds, 2.6% hits; Potency, µM (top dose mostly 57.7 µM), most hits filed as inhibitors; Q9UGL1; AID 1347165; KDM5B demethylase, FDH-coupled NADH fluorescence (FDH is formaldehyde dehydrogenase); active = well fitted inhibition curve with a large enough effect; also: 0% is about no effect; nearly all actives have a fitted effect of over 70% in size
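Compound dilutions met 200 nM (final) KDM5BΔAP for 10 min at room temperature before substrate addition. The substrate mix held 12.5 µM H3K4me3 with cofactors 25 µM α-ketoglutarate and 50 µM Fe²⁺. NADH signal gain over 30 min defined activity.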
Starred values were filed as active, the others as inactive; i = inactive. This is one part of a sample in which hits are shown more often than they occur. Potency is read from the fitted curve at half-maximal effect.

SMILES	KDM5B inhibitor
CCOc1ccc(CC(=O)NC2CCN(c3cc(-c4ccc(F)cc4)[nH]n3)C2)cc1OCC (stereo not drawn)	8.91µM*
CC(C)CNc1oc(COc2ccc3c(c2)OCO3)nc1C#N	i
O=C(CSc1nc2ccccc2o1)OCC(=O)c1ccc(Br)cc1	i
O=[N+]([O-])c1ccccc1/C=N/NS(=O)(=O)c1ccccc1	i
CCCCOc1ccc(NC(=O)COc2ccc(C)c(C)c2)c2cccnc12	i
COc1ncccc1-c1nccc2c(=O)cc(N3CCOCC3)oc12	39.8µM*
CCc1ccc(/C=C(/C#N)C(=O)Nc2ccc(N3CCOCC3)cc2)cc1	i
CC(C)c1ccc(-n2ccnc(NCc3ccccc3)c2=O)cc1	i
Cn1c(=O)c2c(n3ncnc13)NC(=O)CC2c1cccc(F)c1 (stereo not drawn)	i
O=C(NCc1ccccc1)C1CCCN(c2cnc3ccccc3n2)C1 (stereo not drawn)	i
O=C(CSc1ncnc2ccccc12)Nc1ccccc1Oc1ccccc1	i
Cn1nc(-c2nncn2CC2CC2)c2c1CCN(C(=O)c1cn[nH]c1-c1ccccc1)C2	i
COc1ccccc1-c1cc(C(=O)NCc2ccc(F)cc2)c2cnn(C)c2n1	89.1µM*
O=C(COc1cccc(Cl)c1)N(Cc1ccco1)c1ccccn1	i
O=C(NCc1ccc2c(c1)CCN2C(=O)c1ccncc1)c1ccc(Cl)cc1	i
COc1cc(C2CC(=O)N(CC(=O)Nc3ccccc3C)c3ccccc3S2)cc(OC)c1OC (stereo not drawn)	i
CC(C)CNC(=O)c1ccc2c(c1)N(S(=O)(=O)c1ccccc1F)CC2	i
CN(C)C[C@@H]1CN(S(C)(=O)=O)C[C@H]1NC(=O)c1cc2ccccc2[nH]1	31.6µM*
CN(Cc1ccccc1)c1ncnc2c1CCN(C(=O)C1CCC1)CC2	i
CCn1c(=O)n(CC)c2cc(N3CCCC3)c(NC(=O)Nc3cc(Cl)c(OC)cc3OC)cc21	i
COc1ccc(NC(=O)c2oc3ccccc3c2NC(=O)c2nn(-c3cccc(C)c3)ccc2=O)cc1	i
Cc1cc(C)c(CNC(=O)c2nc(-c3ccccc3)cc3[nH]ccc23)c(=O)[nH]1	i
O=C(c1ccc2cccnc2c1O)N1CCCC(CCc2ccccc2F)C1 (stereo not drawn)	11.2µM*
COc1cccc(CNC2CCCc3nc(-c4cccnc4)ncc32)c1 (stereo not drawn)	i
COCCNc1nc(-c2ccc(NC(C)=O)cc2)cs1	i
SMILES	KDM5B inhibitor
Cc1ccc(NC(=O)CCNc2cnc3cnccn23)cc1F	22.4µM*
Cc1nc(NC(=O)C2CCN(c3ccc(C#N)cn3)CC2)sc1C	i
COCCn1c(SCCOc2ccc(Cl)cc2)nnc1-c1ccccc1	i
COc1ccc(CC(=O)N2CCC(Cc3nc(-c4ccc(OC)cc4)no3)CC2)cc1	i
CN(C)C(=O)N1Cc2ccccc2OC2(CCN(C(=O)c3c[nH]c4ccccc34)CC2)C1	i
CCNC(=O)N[C@@H]1C=C[C@@H](c2c(C)nn(-c3ccc(C(C)C)cc3)c2C)C1	i
COC(=O)c1ccccc1NC(=O)Cn1ccn2nc3c(c2c1=O)CCCC3	i
O=C(Cc1c[nH]c2ncc(-c3cccnc3)cc12)NC1CCC1	i
CCCNC(=S)Nc1cccc(F)c1	i
COc1cc(C(=O)OCCCC(=O)c2ccc(Br)cc2)ccc1OCc1ccc(Cl)cc1	i
Cc1ccc(NC(=O)c2cc3c(cc2C)OCCCO3)c(C)c1	i
Cc1ccc(-c2cn3c(n2)N(C(=O)c2sc(C)nc2C)CCC3)cc1	i
COCCc1nncn1C1CCN(S(=O)(=O)c2ccc(F)c(F)c2)CC1	i
Cc1cc(S(=O)(=O)NCC(C)O)c(C)cc1Cl (stereo not drawn)	i
COc1ccc(-c2nn(-c3ccccc3)cc2C2=NN(S(C)(=O)=O)C(c3ccco3)C2)cc1 (stereo not drawn)	i
C#CCNC(=O)c1nc(C(C)(C)C)c2ccccn12	112µM*
CCc1nnc(CN(CC)C(=O)c2ccc3nc(-c4ccccc4)cn3c2)o1	28.2µM*
O=C(Cc1ccc(F)cc1)N1CCN(c2ncnc3c2nnn3-c2ccc(F)cc2)CC1	i
CCCC/C(C)=N/NC(=S)Nc1ccccc1	i
CCOc1cc(C#N)ccc1OCC(=O)c1ccc2c(c1)CCCC2	i
Cc1nc(N2CCCCC2)ncc1-c1cc(=O)[nH]c(N2CCc3ccccc3C2)n1	i
CCc1nc2ccc(C(=O)NCc3cccs3)cc2nc1CC	i
CCN(C)Cc1cccc(CNC(=O)c2cc(C)nc3ccccc23)c1	i
NCCc1cccc(CN2CCCC(COc3ccccc3F)C2)c1 (stereo not drawn)	i
O=C(NC1CCCCC1)N1Cc2[nH]cnc2C[C@H]1c1nc(-c2ccccc2)no1	i
SMILES	KDM5B inhibitor
Cc1ccnc(NC(=O)COc2ccc3c(=O)c(Oc4ccccc4)c(C)oc3c2)c1	i
COc1cc(Cl)c(C)cc1NC(=O)Cn1ccn2nc(-c3ccccc3)c(CO)c2c1=O	15.8µM*
CN(C)C(=O)N1CCC2(CC1)CN(C(=O)c1ccnc(N)c1)Cc1ccccc1O2	79.4µM*
Cc1ccc2c(C(=O)NCc3ccc(Cl)cc3)cnn2c1	35.5µM*
COc1ccccc1-c1cnc(Nc2ccc3c(c2)OCCO3)c2c1CCO2	35.5µM*
CN(C)CCCN(C(=O)COc1ccccc1)c1nc2ccc(Br)cc2s1	i
O=C(NCc1ccc2c(c1)OCO2)c1nc(-c2ccsc2)c2ccccn12	14.1µM*
CC(C)(Oc1nn(CCN2CCOCC2)c2ccccc12)C(=O)NCc1ccccc1	i
O=C(Nc1ccc(Cl)nc1)c1cc2cccnn2n1	35.5µM*
Cc1ccc(C2CC(=O)C3=C(C2)OC(N)=C(C#N)C3c2ccccc2Cl)cc1 (stereo not drawn)	i
Cc1ccccc1CNC(=O)c1cc(=O)[nH]c2ccccc12	i
CC(=O)NC1(C)CCCN(Cc2cccc(-c3cccc(F)c3)c2)C1 (stereo not drawn)	i
COc1ccc(OC)c(C2CCCN2CC(=O)N(CCC#N)c2ccccc2F)c1 (stereo not drawn)	i
CCOc1cc(C=O)cc(Br)c1OC(=O)c1ccc(OC)cc1	i
Oc1ccc(-c2nc(-c3ccc(Br)cc3)no2)cc1	i
Cc1nc([C@@H]2CN(C(=O)c3sccc3C)C[C@H]2C(N)=O)n[nH]1	i
COc1ccc(-c2onc(C)c2C(=O)NCc2cccs2)cc1	i
O=C(Nc1cccc(Cl)c1)N[C@H]1C[C@H]2C(=O)NC[C@@H](CCC(=O)N3CCC(O)CC3)N2C1	i
Cc1ccc(F)cc1-c1cccc(CCOc2cnc3c(ccn3CC(=O)O)c2)c1	35.5µM*
CC1=C(OS(=O)(=O)c2ccc(C)cc2)C(C)(C)C(c2ccccc2)OC1=O (stereo not drawn)	i
O=C(N1CCCCC1)C1(c2ccc(Cl)cc2)CCOCC1	i
COCCNC(=O)c1nc(-c2ccccc2OC)c2ccccn12	i
Cc1cc(C)cc(NC(=O)c2csc3c2CCCCC3)c1	i
O=C(Cn1cccc1-c1nc(-c2ccc3c(c2)OCO3)no1)N1CCCc2ccccc21	31.6µM*
CC(C)OCCCNC(=O)CC1CCCC1	i
SMILES	KDM5B inhibitor
O=C(NCc1cccs1)c1ccc2ccccc2c1	i
COCCN1CCCCCC(O)c2cc(C(=O)NCCc3nc4ccccc4n3C)ccc21 (stereo not drawn)	i
Cc1ccc(C(=O)N2CCN(c3nnc4ccccn34)CC2)cc1C	25.1µM*
O=C(NCc1cccs1)c1nc(-c2ccsc2)c2ccccn12	39.8µM*
N#CC1(NC(=O)CSc2nc(-c3cccs3)nc3ccccc23)CCCCC1	i
CCCC(C(=O)NCCc1ccccn1)c1ccccc1 (stereo not drawn)	i
CS(=O)(=O)N1CCCC(C(=O)Nc2ccccc2SC2CCCC2)C1 (stereo not drawn)	i
CN1CC(CO)C2(CCN(Cc3ccc(Cl)cc3)CC2)C1 (stereo not drawn)	i
CC(C)CCNC(=O)c1cccc(C#N)c1	i
Cc1ccc(C(=O)NCc2nnc3c(-c4nc(C)no4)cccn23)cc1	28.2µM*

Source: PubChem (National Center for Advancing Translational Sciences (NCATS))
